Compounds without any hit were thinned out: in the full panel of roughly 83,000, 20% have a hit.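 96-well plates, one dose, 48 hours. Percent growth reported; active if below 10.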 Calls of active or inactive are those of the source.

In this assay the test system is ACHN renal. Kind of assay: NCI-60 one-dose screen, 48 h (100 = growth as untreated, 0 = no growth, -100 = all killed). The conditions noted are these: 10 µM unless noted. The procedure:
Growth inhibition of the ACHN human tumor cell line is measured as a screen for anti-cancer activity. Cells are grown in 96 well plates and exposed to the test compound for 48 hours. Compounds are tested at a single concentration, which is 10^-5 M for most compounds. The reported endpoint is percent growth (GI% or GIPRCNT), where numbers from 0 - 100% represent growth inhibition, and numbers from -100% - 0 represent cell death. For example, a value of 40 represents 60% growth inhibition. A value of 0 means no net growth occurred over the course of the experiment. A value of -40 indicates 40% of cells at the beginning of the experiment died by the end of the experiment. A value of -100 means all cells are dead at the end of the experiment.
NCI-60 Human Tumor Cell Lines Screen was performed using the standard one-dose NCI protocol, which is described in more detail at https://dtp.cancer.gov/discovery_development/nci-60/default.htm.
Compounds with GIPRCNT values below 10 were considered active. Activity score was based on GIPRCNT using the following formula: […]
Score is 0 for GIPRCNT values of 100 or above, 50 for GIPRCNT values of 0, and 100 for GIPRCNT values of -100.
Take `COc1ccc(OC)c(Cn2cc3c(c2)-c2oncc2CC3)c1`: the growth is 55.8% (inactive).
To `CNCCCNCCCCNCCCN1C(=O)c2ccc3c4c(ccc(c24)C1=O)C(=O)N(CCCNCc1ccccc1OC)C3=O` belongs 26% (inactive); to `COc1cc(-c2cc3cnccc3c3nc(N)c4ccncc4c23)cc(OC)c1OC`, 34.5% (inactive); to `O=C(Nn1cnc2ccccc21)N1CCCC1`, 99.1% (inactive).
Turning to `CCOC(=O)c1c(C)oc2ncnc(Nc3ccc(C(=O)NCCc4ccccc4)cc3)c12`, the growth was 88.7% (inactive).
As for `Brc1c(-c2ccncc2)nc2n1CCS2`, the growth is 87.7% (inactive).
To `COC(=O)C(C)[C@H]1CC[C@@H]2[C@]1(C)CC=C1[C@]23C=C[C@]2(C[C@@H](OC(C)=O)CC[C@]12C)C(C(=O)OC)C3C(=O)OC` (stereo not given in full) belongs 112% (inactive).
The result for `C=CCNC(=S)NNc1ccc([N+](=O)[O-])cn1` reads 104% (inactive); that for `O=C(Nc1ccc(-n2cc(-c3ccncc3)c(-c3ccc(Cl)c(O)c3)n2)cc1)Nc1cc(C(F)(F)F)cc(C(F)(F)F)c1`, 12% (inactive).
The result for `CCCC(C)c1cc(Cc2cc(Cl)cc(Cl)c2O)c(O)c(Cc2cc(Cl)cc(Cl)c2O)c1` (stereo not given) reads 0.12% (active).
For `COc1ccc(Oc2[nH]n(C3=Nc4ccccc4Sc4ccccc43)c(=O)c2C#N)cc1`, the growth was 89.5% (inactive).
To `NNC(=S)N1N=C(c2cc3ccccc3o2)CC1c1c[nH]c2ccccc12` (stereo not given) belongs 24% (inactive).
In the case of `Clc1ccc(N/N=C(\c2ccccc2)c2ccccn2)nc1`, the growth was 8.31% (active).
Turning to `Oc1ccccc1/C=N/N=C\c1ccccc1Cl`, the growth is 95.8% (inactive).
To `N=c1c2c(=O)n3c(nc2nc2sc4ccc(Cl)cc4n12)-c1ccccc1Sc1ccccc1-3` belongs 14.7% (inactive); to `CCc1c(C)c2ccc(OCC(=O)N=Nc3c(O)[nH]c4ccccc34)c(C)c2oc1=O`, 82.2% (inactive).
Regarding `O=C1c2cc([N+](=O)[O-])ccc2-c2cc(Cl)c(NC(=O)C(F)(F)F)cc21`, the growth is 99.5% (inactive).
The result for `Brc1ccc(-c2nc3ccccc3s2)cc1` reads 92% (inactive); that for `CCC(C)(C)c1ccc(OCCCCCCN2CCNCC2)cc1`, 42.6% (inactive); that for `COc1ccc(/C=C(/C(=O)N2CCCCC2)c2cc(OC)c(OC)c(OC)c2)cc1`, 49% (inactive).
The result for `COc1ccc(-c2nc(N)n(C(=S)Nc3ccccc3)n2)cc1` reads 97.9% (inactive).
To `CCCCN(CCCC)c1ccc(C(=O)O)cc1` belongs 105% (inactive); to `Cc1ccc(CC(=O)O)c(C)c1`, 110% (inactive).
Consider `CCOC(=O)CCCCCCCCC(=O)OCC`, for which the growth is 113% (inactive).
To `O=C1C(Br)=CC2C1C1C3CCC3C2(Br)C12OCCO2` (stereo not given) belongs 32.5% (inactive).
As to `COc1ccc2cnc(N)c(C#Cc3cc(C(=O)Nc4ccc(CN5CCN(C)CC5)c(C(F)(F)F)c4)cnc3C)c2c1`, the growth is -43.2% (active).
For `BrCCCOc1ccc(Oc2ccc(OCCCBr)cc2)cc1`, the growth was 120% (inactive).
In the case of `COc1ccc(C2C3(C#N)C(N)=NC(=C(C#N)C#N)C23C#N)cc1OC` (stereo not given), the growth was 106% (inactive).
On to `COC(=O)c1ccc2[nH]c(O)c(C(=Nc3ccc(N(C)C(=O)CN4CCN(C)CC4)cc3)c3cccc(OC)c3)c2c1`, for which the growth was 6.22% (active).
With `CCCCCCCCCCCCCCCCCC1=NCCN1CCNC(C)=O`, the growth is 91.4% (inactive).
To `CCCCCCCCCCCCCCCC[n+]1cccc(C#N)c1` belongs 39.2% (inactive); to `CC1(C)Oc2cc3oc(=O)ccc3cc2C[C@@H]1OCCOS(=O)(=O)c1ccc(C#N)cc1`, 95.2% (inactive).
With `COC(=O)[C@H](Cc1cn(C)cn1)NC(=O)[C@H](Cc1c[nH]c2ccccc12)NC(=O)Nc1cc(C(F)(F)F)cc(C(F)(F)F)c1`, the growth was -38% [100 µM] (active).
On to `O=C1OC(c2ccc(-c3ccccc3)cc2)=C/C1=C/c1c2ccccc2cc2ccccc12`, for which the growth was 97.6% (inactive).
The result for `COc1cc(NC(C)CCCN)c2nc(C)ccc2c1OC` (stereo not given) reads 105% (inactive); that for `CC1=C(C)C(=O)C(C(C)C2=C(C)C(=O)C(C)=C(C)C2=O)=C(C)C1=O`, 110% (inactive).
To `CC1(C)NC(=S)NC1=O` belongs 109% (inactive).
The result for `NC(=O)CC(NC(=O)COc1ccc(Cl)cc1Cl)C(=O)O` (stereo not given) reads 109% (inactive); that for `O=C(Nc1ccc(-n2cc(-c3ccncc3)c(-c3ccc(Cl)c(O)c3)n2)cc1)c1ccc(Cl)c(C(F)(F)F)c1`, -24.3% (active).
On to `C[C@@H](c1ccc2c(c1)[nH]c1ccc(Cl)cc12)c1nc2ccc(Cl)cc2[nH]1`, for which the growth was 79.6% (inactive).

(Values after PubChem BioAssay (NCI).)
